In PubChem BioAssay AID652257 (The Scripps Research Institute Molecular Screening Center, 2013):
Screen size: about 370,000 compounds; about 4,800 (1.3%) were called active. The entries come from a sample that favours actives as a whole. A number with no mark means an inactive call.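 Rule for the calls: active = inhibition above about 21% made by adding two undisclosed values (limit read from the data); inactive = the rest.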

biological target: Protein arginine N-methyltransferase 1 (Homo sapiens) (UniProt Q99873); assay: human PRMT1 activity-probe blockers – biochemical, fluorescence polarization, primary screen (AID 652257); settings: recombinant PRMT1, activity-based probe fluorescence polarization; at 2.79 µM; hits give high values
Sequence (Q99873 whole entry, looked up): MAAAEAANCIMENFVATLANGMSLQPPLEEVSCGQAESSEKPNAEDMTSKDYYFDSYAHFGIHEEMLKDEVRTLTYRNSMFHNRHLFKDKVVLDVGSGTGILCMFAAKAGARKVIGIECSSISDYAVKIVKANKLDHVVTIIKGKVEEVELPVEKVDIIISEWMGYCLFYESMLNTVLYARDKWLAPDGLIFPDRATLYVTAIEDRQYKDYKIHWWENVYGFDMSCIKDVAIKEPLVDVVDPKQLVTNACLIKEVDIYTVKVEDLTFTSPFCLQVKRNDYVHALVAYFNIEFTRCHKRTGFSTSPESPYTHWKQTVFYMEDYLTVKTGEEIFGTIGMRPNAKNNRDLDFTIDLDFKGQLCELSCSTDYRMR

| Compound | inhibition |
| --- | --- |
| O=C(Nc1ccccc1C(=O)N1CCCCC1)c1ccco1 | -7.4% |
| N#Cc1c(N2CCCCC2)nc(N)c2c(N)nc(SCC(=O)O)cc12 | 29.1% (active) |
| CN(CCOc1ccccc1)C(=O)c1cc(-c2ccco2)nc2ccccc12 | 29.2% (active) |
| Cc1cccc(NC(=O)c2nc(S(=O)(=O)Cc3ccccc3)ncc2Cl)c1 | 31.1% (active) |
| C[C@@H](NC(=O)c1ccccc1OCC(=O)Nc1ccc(I)cc1)C(=O)N(C)Cc1ccccc1 | -0.05% |
| Brc1ccc(/C=N/N2CCN(C3c4ccccc4-c4ccccc43)CC2)s1 | -0.5% |
| CC1Cc2ccccc2N1CC(=O)Nc1ccc(S(N)(=O)=O)cc1 (stereo not drawn) | -0.96% |
| O=C(NC1CCCCN(Cc2ccc(Cl)cc2)C1=O)c1ccc(Br)cc1 (stereo not drawn) | -6.45% |
| COC(=O)c1ccc(/C=N/N2C(C)CCCC2C)cc1 (stereo not drawn) | -0.34% |
| C=CS(=O)c1sc(Cl)c(N2CCOCC2)c1[N+](=O)[O-] (stereo not drawn) | 73.1% (active) |
| C=CCN1C(=O)[C@@H](CC(=O)NCC2CCCCC2)[C@]2(C(=O)OC)CCCCC=C12 | -0.92% |
| CCN(CC)S(=O)(=O)c1cccc(-c2n[nH]c(=S)n2/N=C/c2ccc(C(=O)OC)cc2)c1 | 31.9% (active) |
| CC1CCN(C(=S)NC(=O)c2ccccc2Br)CC1 | -1.71% |
| COC(=O)C1CN(CCc2ccccc2)CCS(=O)(=O)N1Cc1ccc(F)cc1 (stereo not drawn) | 0.22% |
| CNC(=S)NNC(=O)c1ccc(N(C)C)cc1 | -0.78% |
| O=C1CCC2(CCC(c3ccc(Cl)cc3)CC2)N1CCO (stereo not drawn) | -4.08% |
| Cc1ccc(S(=O)(=O)CCC(=O)OCC(=O)N(C)C2CCS(=O)(=O)C2)cc1 (stereo not drawn) | 1.31% |
| Cc1cccc(NC(=O)C[C@H]2CC[C@H]3[C@@H](COc4ccc(NC(=O)Nc5ccccc5)cc4C(=O)N3C)O2)c1 | 0.26% |
| CCN(C(=O)CSc1cccc[n+]1[O-])c1ccccc1 | -2.83% |
| CCOc1ccccc1N1C(=O)CC(Sc2nccc(C)n2)C1=O (stereo not drawn) | 14.4% |
| CN(CCOc1ccccc1)Cc1nc2cc(Cl)ccc2c(=O)[nH]1 | 2.3% |
| COc1ccc(C(C#N)Nc2ccccc2C)cc1 (stereo not drawn) | 1.86% |

| Compound | inhibition |
| --- | --- |
| Cc1nc2ccc(S(=O)(=O)NCC(=O)NCCN3CCCCC3C)cc2s1 (stereo not drawn) | -0.17% |
| CC1CCN(C(=O)c2ncn3c2C(=O)N[C@@H](C)C3)CC1 | -0.43% |
| Cc1nc(SCC(=O)NC2CCCC2)[nH]c(=O)c1C | 1.36% |
| Nc1ccc2nc3c(=O)[nH]c(=S)[nH]c3nc2c1 | 129% (active) |
| Cc1ccc2nc(N3C(=O)C(O)=C(C(=O)c4ccco4)C3c3cccc(O)c3)sc2c1 (stereo not drawn) | 24% (active) |
| O=c1cc(CCl)nc2scc(-c3ccccc3)n12 | 6.61% |
| CC1=C(C)CC2C(=O)N(c3cccc4ccccc34)C(=O)C2C1 (stereo not drawn) | 42% (active) |
| CCCN(CCC)S(=O)(=O)c1cc2c(cc1Br)CCN2C(=O)CC | -3.61% |
| O=C(c1ccncc1)N1CC[C@H]2[C@H](CCCN2Cc2ccc(F)cc2)C1 | 0.01% |
| Cc1ccc(OCC(=O)Nc2ccc(C(=O)O)cc2NC(=O)COc2ccc(C)c(C)c2)cc1C | -0.54% |
| Cc1ccc(C(=O)N(Cc2ccccn2)CC2CCCO2)cc1 (stereo not drawn) | -2.09% |
| Cc1ccc(CNC(=O)CCS(=O)(=O)c2ccc3c(c2)CC(C)N3C(=O)C2CC2)o1 (stereo not drawn) | 35.6% (active) |
| COc1cc(C2CC(=O)N3CN(Cc4ccccc4)CSC3=C2C#N)ccc1OCc1ccccc1 (stereo not drawn) | 38.8% (active) |
| Cc1nc(NC(=O)C(C)(C)C)sc1[N+](=O)[O-] | -3.06% |
| COc1ccc(CNC(=O)CCC(=O)Nc2nnc(C(C)C)s2)cc1 | 6.7% |
| C=CCN1C(C(=O)OC)CN(Cc2cn(Cc3ccccc3)nn2)CCS1(=O)=O (stereo not drawn) | -1.05% |
| Cc1cc(C)c(NC(=O)CN2CCOCCOCCOCCOCC2)c(C)c1 | -1.78% |
| O=C(NC1CCCCN(Cc2cccc(C(F)(F)F)c2)C1=O)c1ccccc1I (stereo not drawn) | -1.71% |
| COc1ccc(-n2c(SCC(=O)Nc3ccc4c(c3)OCCO4)nnc2-c2ccc(Cl)cc2)cc1 | -2.7% |
| Cn1sc(=O)c2cc(S(=O)(=O)NC3CC3)ccc21 | 36.8% (active) |
| O=S1(=O)c2ccc(Br)cc2OC[C@H](Cc2ccccc2)N1Cc1cn(Cc2ccccc2)nn1 | 4.16% |
| COc1ccc(OCCCC(=O)Nc2nnc(C3CCCO3)s2)cc1 (stereo not drawn) | 2.04% |

| Compound | inhibition |
| --- | --- |
| CC(C)CSc1nnc(-c2cccnc2)n1Cc1ccccc1 | 1.95% |
| Cc1ccccc1NC(=O)Cn1nnc(-c2ccccc2F)n1 | -2.95% |
| CC(=O)N/C(=C\c1ccccc1)C(=O)OC(C)C(=O)N(C)c1ccccc1 (stereo not drawn) | -2.28% |
| COC(=O)c1ccccc1-n1cc(COC(=O)NCCc2ccccc2)nn1 | -0.03% |
| O=C(COC(=O)c1ccccc1C(=O)N1CCN(c2ccccc2)CC1)NCc1ccccc1 | 12.8% |
| CC1CCCCC1NC(=O)COC(=O)Cc1ccc(Br)cc1 (stereo not drawn) | -4.22% |
| CN(C(=O)COC(=O)c1cc(-c2ccco2)nc2ccccc12)C1CCS(=O)(=O)C1 (stereo not drawn) | 21.6% (active) |
| CN1CCCc2nc(-c3ccccc3)ccc21 | -1.81% |
| CCOC(=O)/C=C/C(=O)OCC(=O)NC(c1ccccc1)c1ccccc1 | 8.52% |
| CCOCCCNC(=S)N1CCC(NC(=O)C2CCCCC2)CC1 | 4.18% |
| N#Cc1ccccc1OC[C@@H](O)CN1CCC(C(O)(c2ccccc2)c2ccccc2)CC1 | -3.45% |
| Cc1sc2nc(SCC(=O)c3ccc(O)c(O)c3)n(Cc3ccco3)c(=O)c2c1C | 25.1% (active) |
| CC(=O)NC(CC(=O)O)c1ccc(F)cc1 (stereo not drawn) | 0.13% |
| Cc1ccc(C(c2sc3nc(C)nn3c2O)N2CCN(c3ccccc3)CC2)cc1 (stereo not drawn) | -1.11% |
| CN(C(=O)CN1CCN(c2cc(-c3ccc(OCc4ccccc4)cc3)ncn2)CC1)c1ccccc1 | -1.91% |
| COc1ccc(Cn2cc(COC(=O)N(C)Cc3ccccc3)nn2)cc1 | -6.72% |
| O=C(O)/C=C/C(=O)NNc1ccc([N+](=O)[O-])cc1 | 59% (active) |
| CC(C)=C1C2CCC1C1C(=O)N(NC(=O)c3ccco3)C(=O)C21 (stereo not drawn) | -2.54% |
| COc1cccc(N2CCN(C3CC(=O)N(c4ccc(Cl)cc4)C3=O)CC2)c1 (stereo not drawn) | 17% |
| COc1ccc(CCN2C(=O)CC(N3CCC(C(N)=O)CC3)C2=O)cc1OC (stereo not drawn) | 39.3% (active) |
| O=S(=O)(c1ccc2c(c1)OCCCO2)N1CCN(S(=O)(=O)c2c(F)cccc2F)CC1 | -4.09% |
| Cc1cc2nc(-c3ccc(F)cc3)c(Cc3ccsc3)n2c(C)c1Br | 1.03% |

| Compound | inhibition |
| --- | --- |
| CN(c1ccccc1)S(=O)(=O)c1ccc(C(=O)NCc2cccnc2)cc1 | -4.64% |
| O=c1[nH]c2ccccc2s1 | 5.51% |
| CC(=O)c1cc(-c2ccc3ccccc3c2)c(=O)n2c1CCC2 | 0.08% |
| COC(=O)[C@H](C(C)C)N1CCc2nnn(Cc3ccc(C)cc3)c2-c2ccccc2S1(=O)=O | 0.49% |
| COC(=O)C[C@@H]1CC[C@H]2[C@@H](COc3ccc(NS(=O)(=O)CC(F)(F)F)cc3C(=O)N2C)O1 | 4.04% |
| Cc1cc2c(c(=O)n1Cc1ccco1)C(c1ccccc1)C(C#N)=C(N)O2 (stereo not drawn) | 36.6% (active) |
| Cc1ccc(-n2c(SCC(=O)Nc3ccc(S(=O)(=O)Nc4nccs4)cc3)nnc2-c2cccnc2)cc1 | -3.77% |
| CSc1nsc(SCC(=O)Nc2cc(C(=O)O)ccc2C)n1 | 20.1% |
| C=CC1=CCN(S(=O)(=O)C(C)(C)C)[C@@H]1CCO | -1.03% |
| COc1ccc(NC2=CC(=S)NC(C)(C)C2)cc1 | 33.8% (active) |
| C=CCN(C)CC#Cc1ccccc1 | -2.36% |
| COc1ccc(Cc2nnc(SCC(=O)N(c3ccccc3)C(C)C)n(N)c2=O)cc1 | -6.66% |
| COCC(=O)N[C@@H]1C[C@@H]2O[C@@H](CO)CC[C@@H]2O[C@@H]1CCc1ccc(-c2ccccc2)cc1 | 0.28% |
| CC(=NC1CCN(Cc2ccccc2)CC1)c1c(O)[nH]c(=O)[nH]c1=O | 1.82% |
| CCOc1ccc(CCNC(=O)COC(=O)C2CCN(c3ccc(C(F)(F)F)cn3)CC2)cc1OCC | -0.97% |
| Cc1ccc(OCC(=O)c2cc(C)n(Cc3ccco3)c2C)c([N+](=O)[O-])n1 | 1.18% |
| CCN(CC)C(=O)CSc1nnc(CNc2ccc(F)cc2)n1Cc1ccco1 | 10.1% |
| COc1ccc(C(=O)N2CCN(c3ccc(C(C)=O)cc3F)CC2)cc1S(=O)(=O)NC1CC1 | 2.01% |
| Cc1cccc(-c2nc3c(c(SCC(=O)N4CCOCC4)n2)CCCC3)c1 | -2.28% |
| O=C(NCCOc1cccnc1)c1ccc(OC2CCN(Cc3ccccn3)CC2)cc1 | 3.52% |
| Cc1nc2sc(C(c3ccco3)N3CCC4(CC3)OCCO4)c(O)n2n1 (stereo not drawn) | 8.34% |
| O=C(CNS(=O)(=O)c1ccccc1F)N1CCN(c2ccccn2)CC1 | 2.96% |
